Screens: PubChem BioAssay, National Center for Advancing Translational Sciences (NCATS)
12-LOX inh: blocks human arachidonate 12S-lipoxygenase. P18054. purified 12hLO, xylenol orange hydroperoxide absorbance. Potency, µM (highest dose often 108 µM), most hits filed as inhibitors. 580,000 compounds, 1.1% hits
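Purified human 12hLO at 150 nM in 25 mM Hepes, 0.01% Triton X-100, pH 7.0, preincubated 15 min at room temperature with compound. Reaction started with 40 uM arachidonic acid, 30 min at room temperature. Hydroperoxide measured by Fe-xylenol orange, 573/405 nm absorbance ratio.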
ELG1 DNA repair: inhibitors of ELG1-dependent DNA repair in HEK293T cells. HEK293T ELG1-luciferase reporter, luminescence, 16 h; DNA damage induced by 5-fluorouridine. Potency, µM (titrated, usually from 46.1 µM), most hits filed as inhibitors. 330,000 compounds, 2.3% hits; further: nearly all actives have a fitted effect of over 55% in size
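DMSO vehicle served as the neutral condition. Each well held 2,000 cells given 5-fluorouridine plus compound; after 16 hr at 37 °C/5% CO2, ONE-Glo was added and luciferase measured 30 min later.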
DT40 TDP1 CPT: growth inhibition of DT40 Tdp1-/-;hTDP1 cells with camptothecin (screen for TDP1 inhibitors); chicken DT40 Tdp1-/-;hTDP1 cells + 20 nM CPT, ATP luminescence, 48 h; Potency, µM (highest dose often 46.2 µM), most hits filed as inhibitors; 420,000 compounds, 12% hits; AID 686979; further: nearly all actives have a fitted effect of over 55% in size
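Cell growth measured by CellTiter-Glo luminescence after a minimum 48 h, 37 C compound exposure with 20 nM CPT in Tdp1-knockout DT40 cells stably expressing hTDP1, seeded 400/well; qHTS titration format.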
VP16 counter: Gal4-VP16 reporter inhibition counter-screen; Potency, µM (series often up to 53.6 µM), hits mostly inhibitors; Drosophila S2 Gal4-VP16 UAS-luciferase, luminescence, 20 h; 310,000 compounds, 3.5% hits;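 further: Gal4-VP16 expression switched on by copper sulfate through the metallothionein promoter; nearly all actives have a fitted effect of over 50% in size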
RORg inh: ROR gamma (mouse) transcription inhibition; 310,000 compounds, 5.4% hits; Drosophila S2 Gal4-RORgamma UAS-luciferase reporter, 20 h; Potency, µM (highest dose often 53.6 µM), most hits filed as inhibitors; AID 2551; P51450; further: nearly all actives have a fitted effect of over 60% in size
Target sequence (P51450 whole entry, looked up, the tested form may be a part): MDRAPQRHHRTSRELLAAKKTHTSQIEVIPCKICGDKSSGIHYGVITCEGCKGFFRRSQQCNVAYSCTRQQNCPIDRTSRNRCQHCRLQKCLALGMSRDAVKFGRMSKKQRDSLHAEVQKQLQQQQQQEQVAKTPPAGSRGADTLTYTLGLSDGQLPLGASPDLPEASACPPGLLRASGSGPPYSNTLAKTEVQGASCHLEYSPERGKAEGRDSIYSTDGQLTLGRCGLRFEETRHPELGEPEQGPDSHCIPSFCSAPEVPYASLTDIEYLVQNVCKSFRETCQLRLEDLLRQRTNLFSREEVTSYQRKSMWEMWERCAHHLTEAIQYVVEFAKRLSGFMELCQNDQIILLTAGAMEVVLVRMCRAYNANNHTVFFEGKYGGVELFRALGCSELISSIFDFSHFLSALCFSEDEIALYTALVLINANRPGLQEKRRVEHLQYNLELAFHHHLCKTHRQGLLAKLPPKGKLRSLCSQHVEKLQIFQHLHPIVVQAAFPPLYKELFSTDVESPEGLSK
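Drosophila Schneider cells stably carrying a metallothionein-driven Gal4 DBD–ROR gamma fusion and a UAS-Photinus luciferase reporter were exposed to compound for 1 hr, then induced with copper sulfate (700 uM final) for 20 hr at ambient temperature before luminescence reading.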
DT40 TDP1 no CPT: qHTS for Inhibitors of human tyrosyl-DNA phosphodiesterase 1 (TDP1): qHTS in cells in absence of CPT | Potency, µM (top dose mostly 46.2 µM), usual class: inhibitors | AID 686978, 2013 | DT40 Tdp1-/- hTDP1 cells, no CPT, ATP luminescence, 48 h | 420,000 compounds, 15% hits; further: nearly all actives have a fitted effect of over 55% in size
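Growth kinetics read by CellTiter-Glo luminescence after ≥48 hr at 37 °C. Cells: DT40 Tdp1-/- stably carrying human TDP1, 400 per well, compound exposure in the absence of CPT (DMSO vehicle).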
Large screens that a line does not name were inactive. Rows were chosen to be rich in hits. Some 15% of all compounds tested hit in one or more screens of this group. The call rests on the fitted dose curve; in most records, active means well fitted curve in the direction sought with a large enough effect; inconclusive means small, poorly fitted or top-dose-only effect, or another doubt; inactive means no such curve, though single readings can be large; an effect the other way counts as inactive or inconclusive.

Oc1ccccc1-c1nc(NCC2CCCO2)c2ccccc2n1 (centres undefined)	ELG1 DNA repair 23µM, DT40 TDP1 CPT inconclusive, DT40 TDP1 no CPT inconclusive (no result: VP16 counter)
Cc1ccc(NC(=S)NCC(C)CSc2ccc(Cl)cc2)cc1 (centres undefined)	12-LOX inh inconclusive, ELG1 DNA repair inconclusive, VP16 counter inconclusive, RORg inh 2.8µM, DT40 TDP1 no CPT inconclusive
COc1ccc(-c2csc(-c3ccc(O)cc3)n2)cc1	ELG1 DNA repair inconclusive, DT40 TDP1 CPT 7.3µM, DT40 TDP1 no CPT 6.5µM
O=C(O)Cn1cc(F)c(=O)[nH]c1=O	none (no result: 12-LOX inh, ELG1 DNA repair, VP16 counter, RORg inh)
COc1cccc(CC(=O)N2CCC([C@H]3[C@@H](OC)C(=O)N3C(C)C)CC2)c1	none (no result: ELG1 DNA repair, DT40 TDP1 CPT, VP16 counter, RORg inh, DT40 TDP1 no CPT)
CCCn1nc(NC(=O)c2cccs2)c2cc3ccccc3nc21	12-LOX inh inconclusive, ELG1 DNA repair inconclusive, DT40 TDP1 CPT inconclusive, DT40 TDP1 no CPT inconclusive
CC(C)Cc1nc2cccnc2n1C1CCN(S(=O)(=O)c2ccc(Br)s2)CC1	none (no result: ELG1 DNA repair, DT40 TDP1 CPT, VP16 counter, RORg inh, DT40 TDP1 no CPT)
COc1ccc(C2c3c(-c4ccccc4O)n[nH]c3C(=O)N2CCO)cc1OC (centres undefined)	none (no result: ELG1 DNA repair, DT40 TDP1 CPT, VP16 counter, RORg inh, DT40 TDP1 no CPT)
COc1ccc(OC)c(NC(=O)c2cc3oc4ccccc4c3cc2O)c1	DT40 TDP1 CPT inconclusive, VP16 counter inconclusive, DT40 TDP1 no CPT 16µM
CN1c2ccc([N+](=O)[O-])cc2N(C)C1(C)c1ccccc1 (centres undefined)	DT40 TDP1 CPT inconclusive, VP16 counter inconclusive, RORg inh inconclusive, DT40 TDP1 no CPT inconclusive
COc1ccccc1N1CCN(C(=O)CSc2nc3ccccc3nc2N2CCC(C)CC2)CC1	ELG1 DNA repair 26µM, DT40 TDP1 CPT 21µM, DT40 TDP1 no CPT 23µM
CC[C@@]12C(=O)N(c3ccc(OC)cc3)C(=O)N1[C@H](c1ccc(Cl)cc1)[C@@H]1C(=O)N(C3CCCCC3)C(=O)[C@@H]12	DT40 TDP1 CPT 20.6µM, VP16 counter inconclusive, DT40 TDP1 no CPT inconclusive
CNC(=O)NC(=O)C(C)OC(=O)c1c2c(nc3ccccc13)/C(=C/c1cccs1)CC2 (centres undefined)	12-LOX inh inconclusive, ELG1 DNA repair 9.2µM, DT40 TDP1 CPT 20.6µM, VP16 counter 0.126µM, RORg inh 0.631µM, DT40 TDP1 no CPT 18.4µM
CC(C)c1ccc(/C=C/C(=O)N2CCN(C/C=C/c3ccccc3)CC2)cc1	none (no result: ELG1 DNA repair, DT40 TDP1 CPT, VP16 counter, RORg inh, DT40 TDP1 no CPT)
CC1(C)Cc2ccccc2-c2n[nH]c(=S)n21	12-LOX inh inconclusive, DT40 TDP1 CPT inconclusive, VP16 counter 0.891µM, RORg inh 2.82µM, DT40 TDP1 no CPT 23.1µM
O=C(Cn1c(=O)[nH]c2ccccc2c1=O)N1CCN(Cc2ccc3c(c2)OCO3)CC1	ELG1 DNA repair 23µM, DT40 TDP1 CPT inconclusive, DT40 TDP1 no CPT inconclusive
COC(=O)c1cnc(N2CCN(c3ccccc3F)CC2)c2ccccc12	DT40 TDP1 CPT inconclusive, DT40 TDP1 no CPT 16µM (no result: ELG1 DNA repair, VP16 counter, RORg inh)
Cn1c(=O)c2c(-c3ccccc3)n(C3CCCCC3)cc2n(C)c1=O	12-LOX inh inconclusive, DT40 TDP1 CPT 18µM, DT40 TDP1 no CPT 9.2µM
COc1ccc(-c2c(C(C)=O)c(C)nc3sc4c(c23)NC(c2ccccc2)NC4=O)cc1 (centres undefined)	none
Cc1ccc2cc3cc(C(=O)N4CC(C)CC(C)C4)oc3nc2c1 (centres undefined)	ELG1 DNA repair inconclusive, DT40 TDP1 CPT inconclusive, VP16 counter inconclusive, RORg inh inconclusive, DT40 TDP1 no CPT 23.1µM
CC(C)C(C)NC(=O)COc1ccc(OCc2ccccc2)cc1 (centres undefined)	DT40 TDP1 CPT inconclusive, RORg inh inconclusive, DT40 TDP1 no CPT inconclusive
COc1ccc(-c2nc3scc(CCNS(=O)(=O)c4ccc(F)cc4C)n3n2)cc1	DT40 TDP1 CPT 16µM, DT40 TDP1 no CPT 16µM (no result: ELG1 DNA repair, VP16 counter, RORg inh)
CC1=C(C(=O)OCc2ccccc2)C(c2ccc(Cl)cc2)NC(=O)N1CCCC(=O)O (centres undefined)	RORg inh 15.8µM, DT40 TDP1 no CPT inconclusive
Cc1cc(/C=N/NC(N)=S)c(C)n1-c1ccc(Cl)cc1	12-LOX inh inconclusive, DT40 TDP1 CPT 11.6µM, VP16 counter 1.12µM, RORg inh 0.447µM, DT40 TDP1 no CPT 18.4µM
COc1ccc(OC)c(NC(=O)c2cnc(N3CCCCC3)c3ccccc23)c1	12-LOX inh inconclusive, DT40 TDP1 CPT 10µM, DT40 TDP1 no CPT 8.2µM (no result: ELG1 DNA repair, VP16 counter, RORg inh)
Cc1ccc(F)cc1S(=O)(=O)NC(C)CN1CCOCC1 (centres undefined)	none (no result: ELG1 DNA repair, DT40 TDP1 CPT, VP16 counter, RORg inh, DT40 TDP1 no CPT)
O=C(CCCCCn1c(=O)[nH]c2ccccc2c1=O)N1CCN(Cc2ccc3c(c2)OCO3)CC1	ELG1 DNA repair 18µM, DT40 TDP1 CPT 13µM, DT40 TDP1 no CPT inconclusive
Cc1oc2c(c1C(=O)N(C)CC(=O)N1CCOCC1)CN(Cc1ccc(F)cc1)CC2	none (no result: ELG1 DNA repair, DT40 TDP1 CPT, VP16 counter, RORg inh, DT40 TDP1 no CPT)
CC1Cc2cc(S(=O)(=O)N3CCC(C(N)=O)CC3)ccc2N1C(=O)C1CC1 (centres undefined)	none
COc1cc(N(C(=O)Cc2cccs2)C(C(=O)NC2CCCCC2)c2ccc(C)cc2)ccc1-n1cnnn1 (centres undefined)	DT40 TDP1 CPT 20.6µM, DT40 TDP1 no CPT 13µM
O=C(NCCc1ccc(Cl)cc1)C1COc2ccccc2C1 (centres undefined)	none (no result: ELG1 DNA repair, VP16 counter, RORg inh)
CSc1nc2ccc(NS(=O)(=O)c3ccc4c(c3)OCCO4)cc2s1	ELG1 DNA repair inconclusive, DT40 TDP1 CPT inconclusive, RORg inh inconclusive, DT40 TDP1 no CPT 23.1µM
O=C(NCc1cccnc1)c1ccc(COc2ccc3c(c2)CCC3)o1	ELG1 DNA repair inconclusive, DT40 TDP1 CPT 18µM, VP16 counter 20µM, DT40 TDP1 no CPT inconclusive
